Test results reported in PubChem BioAssay AID651551 (Sanford-Burnham Center for Chemical Genomics, 2012).

Experiment: GAPDH versus PEG-3 reporter suppression – cell-based, luminescence, counter-screen for PEG-3 promoter inhibitor project, SAR follow-up (AID 651551)
Conditions: HeLa PEG-Prom / GAPDH luciferase reporter, 6 or 24 h, run 1, 24 h; at 99 µM (top of the series)

Structure (SMILES) | inhibition % (higher = more inhibition) [%]
CCn1cc(C(=O)NCc2ccco2)c(=O)c2cc(S(=O)(=O)N3CCCC3)ccc21 | 56.3
Cc1cc(NC(=O)c2ccccc2C)n(-c2nc3ccccc3[nH]2)n1 | 57.6
COc1ccc(-n2nc(C(=O)NCC(=O)Nc3cc(OC)c(OC)c(OC)c3)c3ccccc3c2=O)cc1OC | 69.6
COc1ccc(-n2nc(C(=O)NCC(=O)Nc3cccc(OC)c3)c3ccccc3c2=O)cc1 | 28.1
Cc1cc(NC(=O)c2ccccc2C(F)(F)F)n(-c2nc3ccccc3[nH]2)n1 | 97.3
Cc1cc(NC(=O)c2ccccc2)n(-c2nc3ccccc3n2C)n1 | 6.34
CCCn1nc(C(=O)Nc2nc3ccccc3s2)c2ccccc2c1=O | 37.5
O=C(Nc1nc2ccccc2s1)c1nn(-c2ccccc2)c(=O)c2ccccc12 | 40.7
Cc1cc(NC(=O)c2ccccc2)n(-c2nc3ccccc3[nH]2)n1 | 14.1
COc1ccc(Cl)cc1Nc1nc(-c2sc(NC(=O)c3ccccc3)nc2C)cs1 | 74.9
Cc1nc(NC(=O)c2ccccc2)sc1-c1csc(Nc2ccccc2)n1 | 92
Cc1ccc(Cl)cc1Nc1nc(-c2sc(NC(=O)c3ccco3)nc2C)cs1 | 78
O=C(Nc1nc(-c2ccccc2)cs1)c1nn(-c2ccccc2)c(=O)c2ccccc12 | 23.5
COc1ccc(-n2nc(C(=O)NCC(=O)Nc3ccc(OC)c(OC)c3)c3ccccc3c2=O)cc1 | 84.2
CCCn1nc(C(=O)Nc2nc(-c3ccccn3)cs2)c2ccccc2c1=O | 73.2
Cc1cc(NC(=O)c2cccc(C)c2C)n(-c2nc3ccccc3[nH]2)n1 | 27.5
COCCCNC(=O)c1ccc(Cn2c(=O)c3ccccc3n(Cc3ccccc3C#N)c2=O)cc1 | 73.3
Cc1nc(NC(=O)c2ccccc2)sc1-c1csc(Nc2ccccc2Cl)n1 | 22.6
CCCn1nc(C(=O)Nc2nc(-c3ccncc3)cs2)c2ccccc2c1=O | 88.9
COc1ccccc1Nc1nc(-c2sc(NC(=O)c3ccco3)nc2C)cs1 | 68.4
CCn1nc(C(=O)Nc2nc(-c3ccccn3)cs2)c2ccccc2c1=O | 32.8
Cc1nc(NC(=O)c2ccccc2)sc1-c1csc(Nc2cccc(Cl)c2C)n1 | 43.1
O=C(Nc1nccs1)c1nn(-c2ccccc2)c(=O)c2ccccc12 | 38.3
